# Test results: PMC4336329 (PLoS ONE, 2015)
# The whole screen tested about 310,000 compounds, of which about 14,000 (4.5%) showed an effect of 50% or more. Effects have a minus sign here. This is one part of a sample in which strong results are shown more often than they occur.
# Target: human ether-à-go-go-related gene (hERG) potassium channel (human, UniProt Q12809)
# Assay: primary screen, population patch clamp on CHO cells stably expressing hERG; higher = less effect of the substance
# 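Further: peak tail current of the secondary pulse compared with the same well before compound.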
# Sequence of human ether-à-go-go-related gene (hERG) potassium channel (Q12809 whole entry, looked up): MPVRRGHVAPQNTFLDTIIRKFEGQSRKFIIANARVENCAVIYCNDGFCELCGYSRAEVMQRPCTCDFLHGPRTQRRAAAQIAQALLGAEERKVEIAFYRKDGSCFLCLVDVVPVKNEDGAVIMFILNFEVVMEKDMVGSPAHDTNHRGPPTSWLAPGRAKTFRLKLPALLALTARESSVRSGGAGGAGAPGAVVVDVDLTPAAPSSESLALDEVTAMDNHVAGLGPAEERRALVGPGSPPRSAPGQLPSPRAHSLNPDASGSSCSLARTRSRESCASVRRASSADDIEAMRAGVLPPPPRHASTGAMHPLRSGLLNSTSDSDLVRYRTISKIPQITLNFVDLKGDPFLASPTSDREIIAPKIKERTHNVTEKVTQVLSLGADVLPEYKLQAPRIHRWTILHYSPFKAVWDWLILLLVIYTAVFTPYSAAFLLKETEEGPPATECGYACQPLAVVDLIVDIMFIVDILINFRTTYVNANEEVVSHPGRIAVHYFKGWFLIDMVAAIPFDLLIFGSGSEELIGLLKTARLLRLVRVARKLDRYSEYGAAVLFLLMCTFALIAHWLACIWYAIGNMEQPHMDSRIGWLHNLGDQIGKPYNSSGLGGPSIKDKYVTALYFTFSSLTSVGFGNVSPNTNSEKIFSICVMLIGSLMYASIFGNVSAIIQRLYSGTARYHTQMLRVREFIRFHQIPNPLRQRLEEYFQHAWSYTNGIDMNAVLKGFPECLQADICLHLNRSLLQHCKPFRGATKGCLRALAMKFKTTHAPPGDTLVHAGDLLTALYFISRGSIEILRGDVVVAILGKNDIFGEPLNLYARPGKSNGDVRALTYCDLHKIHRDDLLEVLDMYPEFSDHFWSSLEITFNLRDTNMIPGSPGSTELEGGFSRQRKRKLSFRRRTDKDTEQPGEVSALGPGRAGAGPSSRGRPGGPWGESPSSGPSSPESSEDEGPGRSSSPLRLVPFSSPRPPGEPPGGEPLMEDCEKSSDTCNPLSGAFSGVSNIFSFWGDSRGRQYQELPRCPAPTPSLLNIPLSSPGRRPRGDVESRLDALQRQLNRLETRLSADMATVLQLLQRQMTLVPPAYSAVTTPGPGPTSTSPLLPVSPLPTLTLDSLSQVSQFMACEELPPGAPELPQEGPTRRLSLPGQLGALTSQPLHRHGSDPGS
row,SMILES,"hERG current change (%, negative = inhibition) at 10uM"
1,CCOc1cccc(N2C(=O)CC(N(CCc3ccc(OC)c(OC)c3)C(=O)CC)C2=O)c1 (stereo not drawn),24.9%
2,CCOC(=O)N1CCN(CC(=O)Nc2ccc(Oc3ccccc3)cc2)CC1,-50.1%
3,O=C(Cc1ccccc1[N+](=O)[O-])NCc1ccncc1,6.57%
4,NS(=O)(=O)c1ccc(CCNC(=O)C2Cc3ccccc3CN2C(=O)c2ccco2)cc1 (stereo not drawn),9.39%
5,COC(=O)CSc1[nH]c2ccccc2c1[N+](=O)[O-],7.33%
6,COc1ccc(Cl)cc1C(=O)CSc1nnnn1C1CCCCC1,-4.88%
7,O=C(c1ccc(F)cc1)N1CCC(C(=O)N2CCN(Cc3ccc4c(c3)OCO4)CC2)CC1,-10.5%
8,CSc1ccc(CN(C)CC(=O)NCc2ccccc2)cc1,-52.5%
9,Cc1ccc(-c2noc(C3CCCN(C(=O)c4ccccc4Br)C3)n2)cc1 (stereo not drawn),0.00198%
10,Cc1ccc(C(=O)NCC(=O)OCC(=O)c2ccc3c(c2)NC(=O)CO3)cc1C,-5.7%
11,Cc1ccc2cc(CN(CCN3CCCC3)C(=O)Nc3ccc(F)cc3)c(=O)[nH]c2c1C,-70.7%
12,S=C(Nc1ccccc1Cl)N(CCCN1CCOCC1)Cc1ccco1,0.554%
13,CC(C)(C)NC(=O)C(c1ccc(O)cc1)N(C(=O)Cn1nnc(-c2ccc(F)cc2)n1)c1ccccc1F (stereo not drawn),-1.66%
14,CCn1c(=N)c(C(=O)NCCCOC)cc2c(=O)n3cccc(C)c3nc21,-61.4%
15,O=C(CCc1nnc2n(Cc3ccc(F)cc3)c(=O)c3ccccc3n12)NCCCN1CCOCC1,-16.4%
16,CCNC(=S)Nc1ccc(Cc2ccncc2)cc1,-4.01%
17,Cn1c(=O)c2c(nc(N/N=C/c3ccncc3)n2Cc2ccccc2)n(C)c1=O,-28.8%
18,CCn1c2ccccc2c2cc(NC(=O)c3cccc(OC)c3)ccc21,13.9%
19,CN(C)S(=O)(=O)Nc1cccc(Br)c1,-14.2%
20,CCN(CC(=O)Nc1c(F)cccc1F)C(=O)CSc1ccc(F)cc1,-14.3%
21,Cn1c(=O)n(C)c2cc([N+](=O)[O-])c(N3CCN(CCO)CC3)cc21,24.9%
22,O=C(CSc1ccc2nnc(-c3ccccn3)n2n1)Nc1cccc(F)c1,-40.6%
23,COc1ccc(C2(CNC(=O)c3cccc([N+](=O)[O-])c3)CCOCC2)cc1,0.0345%

row,SMILES,"hERG current change (%, negative = inhibition) at 10uM"
1,Cc1ccc(-c2nc3cnccn3c2Nc2ccc3c(c2)OCO3)cc1,-25.7%
2,Cc1cc(Nc2c(C#N)c(N)nn2C)ccc1F,6.99%
3,CCCS(=O)(=O)N1CCCC(C(=O)NCCc2ccccc2)C1 (stereo not drawn),-1.02%
4,CC(=O)c1cccc(NC(=O)N2CCC(C(=O)c3ccc(F)cc3)CC2)c1,-28.1%
5,C[C@H]1CN=C(N(C)C)N1CC1CCCCC1,7.73%
6,CCN(CC)S(=O)(=O)c1ccc2c(c1)N(CC(=O)N1CCCC1)C(=O)CO2,-5.64%
7,CCCN(CC(=O)Nc1ccccc1OC)C(=O)c1cccc(S(=O)(=O)Nc2ccc(OC)cc2)c1,-11.4%
8,O=C(/C=C/c1ccccc1)NC(=S)Nc1ccc(CN2CCOCC2)cc1,-18.9%
9,O=C(NCc1ccncc1)C1CCN(S(=O)(=O)c2cc(Cl)ccc2Cl)CC1,-18.9%
10,CC(Oc1ccccc1)c1nnc(N)s1 (stereo not drawn),-1.12%
11,CCOc1cccc2sc(N(CCCN(C)C)C(=O)c3ccc(C(=O)c4ccccc4)cc3)nc12.Cl,-72.1%
12,COc1ccccc1C(=O)Oc1ccc(N2C(=O)CCC2=O)cc1,-0.543%
13,CC(NC(=O)/C=C/c1cnc2ccccc2n1)C12CC3CC(CC(C3)C1)C2 (stereo not drawn),-10.1%
14,Cc1nonc1OCCNCCNc1ccc([N+](=O)[O-])c2cccnc12,-52.2%
15,Fc1cccc(Cl)c1Cn1nnc2c(-n3ccnc3)ncnc21,0.152%
16,Cc1ccc(S(=O)(=O)NCCC(=O)NNC(=O)COc2ccccc2Cl)cc1C,-1.77%
17,CCOC(=O)N1CCN(c2ncnc3c2[nH]c2ccc(OC)cc23)CC1,-44.1%
18,COc1ccc(OC)c(N2CC(O)(c3ccccc3)[N+]3=C2SCCC3)c1.[Br-] (stereo not drawn),-72.6%
19,C=CCn1c(COc2cccc3cccnc23)nnc1SCC(=O)O,12.7%
20,CC1(C)CC(=O)C(C=NCCN2CCN(C(=O)Cc3ccc(F)cc3)CC2)=C(O)C1,-23.5%
21,COc1ccccc1NNC(=O)C(O)(c1ccccc1OC)c1ccccc1OC,20.2%
22,Cc1nn(-c2ccccc2)c(N)c1Sc1ccc([N+](=O)[O-])cc1,-75.2%
23,O=C(c1ccc2c3c(cccc13)CC2)C1CCCN(Cc2ccccn2)C1 (stereo not drawn),-42.5%

row,SMILES,"hERG current change (%, negative = inhibition) at 10uM"
1,Cc1nc2ccc(C(=O)N(C)CC3CCCN(CCc4ccc(Cl)cc4)C3)cc2[nH]1 (stereo not drawn),-61.2%
2,Cc1cc(=O)oc2c(C)c(OCC(=O)N(C)C)ccc12,9.8%
3,COc1c(Cl)cc(Cl)cc1C(=O)Nc1ccc(NC(=O)c2cccs2)cc1,13.2%
4,Fc1cccc(CSc2ccc3nnc(-c4cccnc4)n3n2)c1,-69%
5,CCOc1nc2cnccc2n(CC(=O)Nc2ccccc2F)c1=O,26.4%
6,c1cc(-c2nnn(CCOCCn3nnc(-c4ccncc4)n3)n2)ccn1,-0.329%
7,COc1cccc(-c2csc(N3CCN(Cc4ccccc4)CC3)n2)c1,0.166%
8,CN(C)CC/C=C1/c2ccccc2Sc2ccc(Cl)cc21,-8.11%
9,O=C(CCC(=O)N1CCN(S(=O)(=O)c2ccc(Cl)cc2)CC1)NCc1ccccc1,-14.8%
10,CCOC(=O)c1cc(-c2ccncc2)nc2c1c(C)nn2-c1ccccn1,-63.3%
11,CSCCC(=O)NC1CC(C)(C)Cc2c1cnn2-c1ccccc1C (stereo not drawn),-10.4%
12,COc1ccc(NC(=O)Cn2nnc(-c3ccccc3NC(=O)c3ccco3)n2)cc1,-12.8%
13,CNC(=S)N(CCc1c(C)[nH]c2ccc(OC)cc12)Cc1cccnc1,9.25%
14,COc1ccc(C2c3ccc(O)cc3Oc3ncn(CC(C)C)c(=N)c32)cc1 (stereo not drawn),-69.8%
15,O=C(CN1CC[n+]2c(-c3ccccc3)csc21)c1ccc(Br)cc1.[Br-],-40.6%
16,Cc1ccc(NC(=O)[C@H](NC(=O)[C@@H]2Cc3ccccc3CN2)c2ccccc2)c(C)c1,-60.7%
17,Cc1c(CNC(=O)C2CC2)c(-n2cccc2)n(Cc2ccccc2)c1C,27.1%
18,CCC(=O)c1ccc(N2CCN(C(=O)c3ccccc3F)CC2)c(F)c1,-20.7%
19,Cc1ncccc1C(=O)N1CCCC(C(=O)c2ccc3c4c(cccc24)CC3)C1 (stereo not drawn),-13.2%
20,COC(=O)Cc1[nH]n(-c2nc3ccccc3s2)c(=O)c1C(C)=O,21.6%
21,COc1cc(C(=O)N2CCCN(c3nc4cc(C)ccc4cc3C#N)CC2)cc(OC)c1OC,-53.5%
22,O=C(NCCNc1ccc([N+](=O)[O-])cc1)c1ccccc1Br,-43.3%
23,Cc1cc(Cl)ccc1NC(=O)CN1C(=O)C(=O)N(C2CCCC2)C1=O,-5%

row,SMILES,"hERG current change (%, negative = inhibition) at 10uM"
1,O=C(CCCC(=O)OCC1CCCO1)OCC1CCCO1 (stereo not drawn),8.27%
2,O=C(NCCN1CCN(S(=O)(=O)c2ccc(F)cc2)CC1)C(=O)NCc1ccccc1,0.451%
3,C/C(=N\NC(=O)c1cc2ccccc2cc1O)c1cc2ccccc2o1,6.05%
4,Cc1ccc(C(=O)N/C(=C\c2cccnc2)C(=O)N2CCCC2)cc1,-1.72%
5,NC(=S)/N=C/c1c(O)[nH]c(=O)[nH]c1=O,12.5%
6,CN(C)C(CNC(=O)CCCN1C(=O)c2cccc3cccc(c23)C1=O)c1ccccc1 (stereo not drawn),-46.2%
7,Cc1ccccc1NC(=O)C(C)N1C(=O)c2ccccc2C1=O (stereo not drawn),14.7%
8,CC(C)C[C@H]1CN=C(Nc2ccccc2)N1CC1CCC1,-30.2%
9,CC1CN(C(=O)CS(=O)(=O)Cc2ccccc2)CC(C)O1 (stereo not drawn),17.1%
10,CC(C)Cc1nnc(NC(=O)CCC(=O)N2CCN(c3ccc([N+](=O)[O-])cc3)CC2)s1,-72.3%
11,O=S(=O)(Nc1nc2ccccc2nc1NCC1CCCO1)c1ccccc1 (stereo not drawn),2.43%
12,CN1CCN(c2ccc([N+](=O)[O-])c(Sc3nc4ccccc4[nH]3)c2)CC1,-19.7%
13,O=C(NNC1CC(=O)N(c2ccc(Br)cc2)C1=O)c1ccccn1 (stereo not drawn),-4.01%
14,Cn1cnnc1Sc1cc(N2CCNCC2)ccc1[N+](=O)[O-],7.66%
15,CC(=O)c1ccc(NC(=O)C2CCCN2S(=O)(=O)c2ccc(F)cc2)cc1 (stereo not drawn),-16.6%
16,COc1ccc(CN(C)C(=O)c2cccc(C(=O)N(C)Cc3ccc(OC)cc3)c2)cc1,-65.6%
17,Br.N=c1n(CC(=O)c2ccc(Br)s2)c2ccccc2n1Cc1ccccc1,-61.7%
18,COc1ccc(S(=O)(=O)Cc2ccc(C(=O)N3CCc4ccccc4C3)o2)cc1,-59%
19,CCc1c(C)sc(NC(=S)N2CCN(C(=O)C3CCCO3)CC2)c1C(=O)OC (stereo not drawn),-13%
20,CC(C)c1ccc(/C=C/C(=O)N2CCc3ccccc3C2)cc1,3.46%
21,BrC(/C=C\c1ccccc1)=N/Nc1nc(N2CCOCC2)nc(N2CCOCC2)n1,-39%
